# Laboratory results taken from the supplement of paper PMC12282887.
# ± gives the standard deviation of the averaged measurements.
# Legend:
# Experiment in all cases: promoter activity interaction Z-score (Lux/OD deviation from empty-vector control); higher = stronger promoter induction by the compound
# [1] = tested on: E. coli BW25113 acrABp lux reporter
# Outline: (§1)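 At 37°C, E. coli BW25113 reporter cultures in 40 µl LB Lennox in 384-well plates were read for OD600 and luminescence every 30 min for 12 h. Windows were 0–8 h for wild type and 1–9 h for deletion strains, and wells under 10% of the median growth value were removed. The score is the Z-transformed residual of growth-normalised luminescence against a control fit.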
# [2] = tested on: E. coli BW25113 micFp lux reporter
# Outline: as §1
# [3] = tested on: E. coli BW25113 ompFp lux reporter
# Outline: as §1
# [4] = tested on: E. coli BW25113 robp lux reporter
# Outline: as §1
# [5] = tested on: E. coli BW25113 soxSp lux reporter
# Outline: as §1
# [6] = tested on: E. coli BW25113 tolCp lux reporter
# Outline: as §1
# [7] = 28.4 µg/ml, genetic background: wild type
# [8] = 28.4 µg/ml, genetic background: ΔmarA
# [9] = 28.4 µg/ml, genetic background: Δrob
# [10] = 28.4 µg/ml, genetic background: ΔsoxS
# [11] = 56.8 µg/ml, genetic background: wild type
# [12] = 56.8 µg/ml, genetic background: ΔmarA
# [13] = 56.8 µg/ml, genetic background: Δrob
# [14] = 56.8 µg/ml, genetic background: ΔsoxS
# [15] = 113.7 µg/ml, genetic background: wild type
# [16] = 113.7 µg/ml, genetic background: ΔmarA
# [17] = 113.7 µg/ml, genetic background: Δrob
# [18] = 113.7 µg/ml, genetic background: ΔsoxS
# [19] = 227.3 µg/ml, genetic background: wild type
# [20] = 227.3 µg/ml, genetic background: ΔmarA
# [21] = 227.3 µg/ml, genetic background: Δrob
# [22] = 227.3 µg/ml, genetic background: ΔsoxS
smiles,measurement,setting,value
COc1ccc(CCN(C)CCCC(C#N)(c2ccc(OC)c(OC)c2)C(C)C)cc1OC (stereo unspecified) [Verapamil],promoter activity interaction Z-score,[1]; [7],-0.0103 ± 0.0068
same,promoter activity interaction Z-score,[1]; [8],0.651 ± 0.14
same,promoter activity interaction Z-score,[1]; [9],-0.17 ± 0.16
same,promoter activity interaction Z-score,[1]; [10],-0.0848 ± 0.7
same,promoter activity interaction Z-score,[1]; [11],0.383 ± 0.58
same,promoter activity interaction Z-score,[1]; [12],0.649 ± 0.29
same,promoter activity interaction Z-score,[1]; [13],0.236 ± 0.12
same,promoter activity interaction Z-score,[1]; [14],-0.365 ± 0.9
same,promoter activity interaction Z-score,[1]; [15],0.623 ± 0.79
same,promoter activity interaction Z-score,[1]; [16],2.27 ± 1.4
same,promoter activity interaction Z-score,[1]; [17],0.0537 ± 0.02
same,promoter activity interaction Z-score,[1]; [18],-0.0861 ± 0.73
same,promoter activity interaction Z-score,[1]; [19],0.502 ± 0.14
same,promoter activity interaction Z-score,[1]; [20],2.09 ± 0.52
same,promoter activity interaction Z-score,[1]; [21],0.279 ± 0.19
same,promoter activity interaction Z-score,[1]; [22],0.136 ± 0.55
same,promoter activity interaction Z-score,[2]; [7],0.174 ± 0.55
same,promoter activity interaction Z-score,[2]; [8],0.00711 ± 0.17
same,promoter activity interaction Z-score,[2]; [9],0.232 ± 0.1
same,promoter activity interaction Z-score,[2]; [10],-0.114 ± 0.26
same,promoter activity interaction Z-score,[2]; [11],0.0628 ± 0.15
same,promoter activity interaction Z-score,[2]; [12],0.0935 ± 0.19
same,promoter activity interaction Z-score,[2]; [13],0.195 ± 0.062
same,promoter activity interaction Z-score,[2]; [14],-0.187 ± 0.36
same,promoter activity interaction Z-score,[2]; [15],0.65 ± 0.19
same,promoter activity interaction Z-score,[2]; [16],0.105 ± 0.032
same,promoter activity interaction Z-score,[2]; [17],0.115 ± 0.16
same,promoter activity interaction Z-score,[2]; [18],-0.238 ± 0.43
same,promoter activity interaction Z-score,[2]; [19],0.41 ± 0.066
same,promoter activity interaction Z-score,[2]; [20],-0.0581 ± 0.06
same,promoter activity interaction Z-score,[2]; [21],-0.1466 ± 0.00035
same,promoter activity interaction Z-score,[2]; [22],-0.0743 ± 0.052
same,promoter activity interaction Z-score,[3]; [7],-0.365 ± 0.11
same,promoter activity interaction Z-score,[3]; [8],-1.14 ± 0.89
same,promoter activity interaction Z-score,[3]; [9],-0.51 ± 0.49
same,promoter activity interaction Z-score,[3]; [10],-0.279 ± 0.15
same,promoter activity interaction Z-score,[3]; [11],-0.296 ± 0.077
same,promoter activity interaction Z-score,[3]; [12],-0.384 ± 0.03
same,promoter activity interaction Z-score,[3]; [13],-0.384 ± 0.42
same,promoter activity interaction Z-score,[3]; [14],-0.491 ± 0.42
same,promoter activity interaction Z-score,[3]; [15],0.443 ± 0.46
same,promoter activity interaction Z-score,[3]; [16],0.589 ± 0.067
same,promoter activity interaction Z-score,[3]; [17],0.355 ± 1.1
same,promoter activity interaction Z-score,[3]; [18],-0.599 ± 0.19
same,promoter activity interaction Z-score,[3]; [19],1.21 ± 0.48
same,promoter activity interaction Z-score,[3]; [20],1.56 ± 0.13
same,promoter activity interaction Z-score,[3]; [21],1.4 ± 0.93
same,promoter activity interaction Z-score,[3]; [22],1.09 ± 0.35
same,promoter activity interaction Z-score,[4]; [7],0.158 ± 0.075
same,promoter activity interaction Z-score,[4]; [8],0.0269 ± 0.54
same,promoter activity interaction Z-score,[4]; [9],0.215 ± 1.7
same,promoter activity interaction Z-score,[4]; [10],0.00204 ± 1.1
same,promoter activity interaction Z-score,[4]; [11],1.19 ± 0.91
same,promoter activity interaction Z-score,[4]; [12],-0.42 ± 0.62
same,promoter activity interaction Z-score,[4]; [13],-0.201 ± 0.23
same,promoter activity interaction Z-score,[4]; [14],0.308 ± 0.86
same,promoter activity interaction Z-score,[4]; [15],1.4 ± 0.44
same,promoter activity interaction Z-score,[4]; [16],1.73 ± 0.022
same,promoter activity interaction Z-score,[4]; [17],0.608 ± 0.43
same,promoter activity interaction Z-score,[4]; [18],-0.00665 ± 0.6
same,promoter activity interaction Z-score,[4]; [19],1.1 ± 0.18
same,promoter activity interaction Z-score,[4]; [20],2.29 ± 0.91
same,promoter activity interaction Z-score,[4]; [21],0.783 ± 1.4
same,promoter activity interaction Z-score,[4]; [22],1.05 ± 0.94
same,promoter activity interaction Z-score,[5]; [7],-0.18 ± 0.32
same,promoter activity interaction Z-score,[5]; [8],-0.165 ± 0.065
same,promoter activity interaction Z-score,[5]; [9],0.0441 ± 0.32
same,promoter activity interaction Z-score,[5]; [10],-0.273 ± 0.25
same,promoter activity interaction Z-score,[5]; [11],-0.187 ± 0.26
same,promoter activity interaction Z-score,[5]; [12],-0.0917 ± 0.18
same,promoter activity interaction Z-score,[5]; [13],-0.138 ± 0.19
same,promoter activity interaction Z-score,[5]; [14],-0.142 ± 0.42
same,promoter activity interaction Z-score,[5]; [15],0.17 ± 0.18
same,promoter activity interaction Z-score,[5]; [16],-0.0904 ± 0.16
same,promoter activity interaction Z-score,[5]; [17],-0.00688 ± 0.12
same,promoter activity interaction Z-score,[5]; [18],-0.0619 ± 0.28
same,promoter activity interaction Z-score,[5]; [19],-0.0451 ± 0.043
same,promoter activity interaction Z-score,[5]; [20],-0.359 ± 0.078
same,promoter activity interaction Z-score,[5]; [21],-0.361 ± 0.061
same,promoter activity interaction Z-score,[5]; [22],-0.0524 ± 0.36
same,promoter activity interaction Z-score,[6]; [7],0.46 ± 1.1
same,promoter activity interaction Z-score,[6]; [8],-0.252 ± 0.52
same,promoter activity interaction Z-score,[6]; [9],1.67 ± 0.9
same,promoter activity interaction Z-score,[6]; [10],0.403 ± 0.82
same,promoter activity interaction Z-score,[6]; [11],0.842 ± 0.79
same,promoter activity interaction Z-score,[6]; [12],0.112 ± 0.0026
same,promoter activity interaction Z-score,[6]; [13],1.38 ± 0.88
same,promoter activity interaction Z-score,[6]; [14],0.773 ± 0.7
same,promoter activity interaction Z-score,[6]; [15],1.44 ± 0.11
same,promoter activity interaction Z-score,[6]; [16],0.195 ± 0.35
same,promoter activity interaction Z-score,[6]; [17],0.654 ± 0.3
same,promoter activity interaction Z-score,[6]; [18],0.501 ± 1.5
same,promoter activity interaction Z-score,[6]; [19],0.0187 ± 0.66
same,promoter activity interaction Z-score,[6]; [20],-0.769 ± 0.041
same,promoter activity interaction Z-score,[6]; [21],-0.237 ± 0.19
same,promoter activity interaction Z-score,[6]; [22],-0.139 ± 0.8
